Among all 2,100 compounds or so, about 770 (37%) were called active.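 How the source made its calls: active means by-eye trace score of 1 for enhancers or -1 for inhibitors, so actives lie on both sides (some results past the limit were not filed as active); inactive means score 0, or 3 fluorescent, or 4 baseline rise.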 The list shows a part of the results.

Chain of G protein-activated inward rectifier potassium channel 2 (Homo sapiens) + G protein-activated inward rectifier potassium channel 1 (Homo sapiens) (P48051 whole entry, looked up): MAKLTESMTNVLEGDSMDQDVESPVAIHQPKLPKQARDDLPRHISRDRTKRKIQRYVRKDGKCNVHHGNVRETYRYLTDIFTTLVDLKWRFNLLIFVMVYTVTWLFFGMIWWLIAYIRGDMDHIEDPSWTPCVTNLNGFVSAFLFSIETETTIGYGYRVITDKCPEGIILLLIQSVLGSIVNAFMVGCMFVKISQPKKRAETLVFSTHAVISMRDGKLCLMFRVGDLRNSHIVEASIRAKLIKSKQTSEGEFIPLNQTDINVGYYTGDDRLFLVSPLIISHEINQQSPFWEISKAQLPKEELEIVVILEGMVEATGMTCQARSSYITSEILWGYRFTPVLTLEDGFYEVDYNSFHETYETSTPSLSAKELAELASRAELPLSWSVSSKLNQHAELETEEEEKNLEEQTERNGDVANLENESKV
Chain of G protein-activated inward rectifier potassium channel 2 (Homo sapiens) + G protein-activated inward rectifier potassium channel 1 (Homo sapiens) (P48549 whole entry, looked up): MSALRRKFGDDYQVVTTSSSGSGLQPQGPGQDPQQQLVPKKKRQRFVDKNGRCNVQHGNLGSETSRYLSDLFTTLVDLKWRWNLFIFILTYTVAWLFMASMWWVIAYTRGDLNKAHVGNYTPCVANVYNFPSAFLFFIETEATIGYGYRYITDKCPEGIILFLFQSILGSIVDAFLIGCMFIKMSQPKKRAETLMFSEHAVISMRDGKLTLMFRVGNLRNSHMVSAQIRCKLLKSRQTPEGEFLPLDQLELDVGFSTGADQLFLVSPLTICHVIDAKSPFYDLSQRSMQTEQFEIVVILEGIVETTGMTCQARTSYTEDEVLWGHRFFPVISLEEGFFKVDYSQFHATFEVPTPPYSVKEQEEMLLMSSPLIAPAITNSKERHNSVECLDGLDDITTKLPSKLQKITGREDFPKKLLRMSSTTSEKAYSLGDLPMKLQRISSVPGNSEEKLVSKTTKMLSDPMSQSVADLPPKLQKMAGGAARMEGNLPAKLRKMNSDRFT

This test concerns the target G protein-activated inward rectifier potassium channel 2 (Homo sapiens) + G protein-activated inward rectifier potassium channel 1 (Homo sapiens) (UniProt P48051+P48549). The test is described as follows: GIRK1/2 thallium flux modulators, retest, confirmation, cell-based, HEK293 rmGlu8/hGIRK1/2, FluoZin-2 (AID 623911). To be noted: HEK293 rmGlu8/hGIRK1/2, thallium flux FluoZin-2; actives lie on both sides; glutamate co-added at its EC20 level.
As to `CCC(=O)N1c2ccc(C)cc2C2=NNC(=S)NC21O` (stereo not given), the manual score is 0 (inactive).
As for `O=C(O)c1ccccc1C(=O)Nc1ccc(-c2csc(-c3ccccc3)n2)cc1`, the figure is 0 (inactive).
For `COc1ccc(C(=O)NC(=S)NCCO)cc1Br`, the manual score is 1 (active).
For the compound `Fc1cc(Br)ccc1NC(=S)NCCc1ccccc1`, the manual score is 0 (inactive).
For the compound `CN(C(=S)NC(=O)c1ccccc1Br)C1CCCCC1`, the manual score was 1 (active).
In the case of `CC(C)(C)C1CCc2c(C(=O)N/N=C/c3cccs3)csc2C1` (stereo not given), the manual score is 0 (inactive).
Turning to `CC1(C)Cc2cccc(OCC(=O)Nc3ccccc3N3CCOCC3)c2O1`, the manual score was -0.5 (inactive).
As to `Cc1ccc(-c2cc(-c3n[nH]c(=S)o3)c3ccccc3n2)cc1`, the manual score was 0 (inactive).
`O=c1[nH]c(SCc2ccccc2Cl)nc2c1CCCC2`: the manual score is 0 (inactive).
Turning to `O=c1sc(N2CCN(c3ccccc3F)CC2)nc2ccsc12`, the manual score was 0 (inactive).
Consider `O=C(NC(=S)Nc1ccc(Oc2ccc(Cl)cc2)cc1)c1ccccc1`, for which the manual score was 0 (inactive).
On to `COC(=O)COn1c(SC(C)C)nc2ccccc2c1=O`, for which the manual score is 0 (inactive).
On to `CCCC(=O)n1nc(-c2ccccc2)nc1N`, for which the manual score was 0 (inactive).
As for `O=C(NC(=S)N1CCN(Cc2ccccc2)CC1)c1ccccc1`, the manual score is 1 (active).
Regarding `O=C(c1cccc(F)c1)N1CCN(C(=O)c2cc(-c3ccc(Cl)cc3Cl)on2)CC1`, the manual score is 0 (inactive).
On to `CC1(c2ccccc2)CC(C)(C)N2C(=O)/C(=C3\SC(=S)NC3=O)c3cccc1c32` (stereo not given), for which the manual score was 0 (inactive).
For `Cc1cccc(N=C2NC(=O)/C(=C/C=C/c3ccco3)S2)c1C`, the manual score is 1 (active).
In the case of `Cc1cccc(NC(=O)NC(=S)NC(=O)c2ccccc2)c1`, the manual score was 0 (inactive).
Regarding `N#Cc1c(N)nc(SCc2ccccc2)c(C#N)c1-c1ccco1`, the manual score was 0 (inactive).
Consider `O=[n+]1cc(-c2ccccc2)n([O-])c2c1CCC2`, for which the manual score is 0 (inactive).
Turning to `CCC(C)c1ccc(NC(=S)Nc2ccc(OC)c(OC)c2)cc1` (stereo not given), the manual score is 1 (active).
To `Oc1[nH]c2c(Cl)cc(Cl)cc2c1N=NC(=S)NCC1CCCO1` (stereo not given) belongs 1 (active).
For the compound `CN1CCN(C(=O)c2sc(=S)n(-c3ccccc3)c2N)CC1`, the manual score is 0 (inactive).
For `CCCOC(=O)c1ccc(-c2c(C)noc2-c2ccc(OC)cc2O)o1`, the manual score is 0 (inactive).
As for `C=CCNC(=S)Nc1sc2c(c1C(=O)OCC)CC(C)(CC)OC2` (stereo not given), the figure is 1 (active).
As for `O=C(NNC(=O)c1sccc1-n1cccc1)c1ccc(Cl)cc1`, the figure is 1 (active); as for `Cc1ccccc1NC(=S)c1nc2ccccc2[nH]1`, 1 (active); as for `Cc1ccc(Nc2n[nH]c(C)c2[N+](=O)[O-])cc1C`, -0.5 (inactive).
Take `O=C(NN=C1c2ccccc2-c2ccccc21)c1cccc(Br)c1`: the manual score was 1 (active).
In the case of `Fc1cccc(-n2c(-c3ccco3)nc3nc4ccccc4nc32)c1`, the manual score is 0 (inactive).
`O=C(C1CCCN1S(=O)(=O)c1cccc2cccnc12)N1CCn2c1nc1ccccc12` (stereo not given): the manual score is 0 (inactive).
`CCC(C(=O)OCC(=O)Nc1ccc(Cl)c(S(=O)(=O)N(C)C)c1)c1ccccc1` (stereo not given): the manual score was 1 (active).
In the case of `Cc1c(C#N)c2ncn(CC#N)c(=O)c2n1-c1ccccc1`, the manual score is 0 (inactive).
To `CCOc1ccc(NC(=O)CCC(=O)c2ccc(-c3ccccc3)cc2)cc1` belongs 0 (inactive); to `O=C(NC(=S)Nc1ccc(N2CCCCC2)c(Cl)c1)c1cccs1`, 0 (inactive).
On to `COC(=O)c1ccc(N2C(=O)CC(Sc3n[nH]c(C)n3)C2=O)cc1` (stereo not given), for which the manual score was 0 (inactive).
As for `COC(=O)c1c(NC(=O)CSc2nnc(-c3cccnc3)n2Cc2ccco2)sc(C)c1C`, the figure is -0.5 (inactive).
As for `O=C(CSc1nc2ccccc2[nH]1)NC1CCCc2ccccc21` (stereo not given), the figure is 0 (inactive).
In the case of `COc1ccc(C(=S)Nc2ccc(N(C)C)cc2)cc1`, the manual score is 0 (inactive).
In the case of `O=C(O)CCCCCNc1nc2ncn(Cc3ccccc3)c2c(=O)[nH]1`, the manual score was 0 (inactive).
As for `Cc1cc(C)cc(NC(=O)Cn2cc3c(n2)CCCCC3)c1`, the manual score was 1 (active).
Take `Cc1sc2nc(C(C)C)nc(SCC(=O)N3c4ccccc4CC3C)c2c1C` (stereo not given): the manual score was 1 (active).
Consider `O=C(NC(=S)Nc1nc2c(s1)CCCC2)c1ccc(C(=O)c2ccccc2)cc1`, for which the manual score was 0 (inactive).
With `CC1=NN(C(N)=S)C(=O)C1N=Nc1ccccc1C` (stereo not given), the manual score was 1 (active).
To `Cc1ccc(OCCCC(=O)Nc2nccs2)cc1` belongs 0 (inactive).
With `COc1ccccc1C(=O)NNC(=S)NC(=O)c1ccco1`, the manual score is 1 (active).
Turning to `COc1ccc(-c2ccnc3nc(Sc4ncc(C(F)(F)F)cc4Cl)nn23)cc1`, the manual score is 0.5 (inactive).
As to `CC(C)(C)NC(=O)C(=O)NNC(=O)c1ccc(C(C)(C)C)cc1`, the manual score is 1 (active).
As for `COc1cc(OC)cc(C(=O)Nc2nc(-c3ccccc3)c(-c3ccccc3)o2)c1`, the figure is 0 (inactive).
Turning to `CC(=O)c1c(C(C)=O)c(C)n(-c2nc(-c3cccs3)c(C)s2)c1C`, the manual score was -1 (active).
As for `CCCn1c(=O)c2ccccc2n2c(SCc3nc4ccccc4s3)nnc12`, the figure is 0 (inactive).
In the case of `CCCc1nnc2n1N=C(c1ccc(OC)c(OC)c1)CS2`, the manual score was 0 (inactive).
On to `CO/N=C(\Cn1ncc(N2CCCC2)c(Br)c1=O)c1ccc(Cl)cc1`, for which the manual score was -1 (active).
As for `CC(C)Oc1cccc(C(=O)NC(=S)Nc2ccccc2)c1`, the figure is 0 (inactive); as for `CSc1ccccc1C(=O)Nc1cccc(C(C)=O)c1`, 0 (inactive); as for `CC(C)NC(=O)/C(=C/c1ccco1)c1ccccc1`, 0 (inactive).
On to `CCN1CCCC1CNC(=O)CSCc1nc(-c2ccccc2C)oc1C` (stereo not given), for which the manual score was -1 (active).
As to `Cc1cccc(OCC(=O)Nc2ccccc2N2CCN(C(=O)C(C)C)CC2)c1C`, the manual score was -1 (active).
With `CCC1CCCCN1C(=S)NC(=O)c1ccc([N+](=O)[O-])cc1` (stereo not given), the manual score is 1 (active).
As for `O=C(O)c1cnc(-c2ccccc2)nc1Sc1ccccc1Cl`, the figure is 0 (inactive).
With `O=c1[nH]c(NCCO)nc2c1C1(CCCCC1)Cc1ccccc1-2`, the manual score was 0 (inactive).
As for `COc1cc(C)nc(N(Cc2ccccc2)S(=O)(=O)c2ccccc2)n1`, the manual score is -1 (active).
With `O=C(/C=C/c1ccccc1)NC(NC(=S)Nc1cccc(Cl)c1)C(Cl)(Cl)Cl` (stereo not given), the manual score was 1 (active).
To `COC(=O)Nc1nnc(Cc2ccc(Cl)cc2)s1` belongs 0 (inactive); to `O=C(CCc1ccccc1)NNC(=S)NC(=O)c1ccc(Cl)cc1`, 1 (active).
For the compound `O=C(C1CCCN(Cc2cccs2)C1)N1CCCCCC1` (stereo not given), the manual score is 0 (inactive).
Regarding `O=C(NC(=S)N(Cc1ccccc1)Cc1ccccc1)c1ccccc1F`, the manual score is 1 (active).
`O=C(N/N=C/c1ccccn1)c1ccc(Br)cc1`: the manual score is 1 (active).
As for `CCc1ccc2c(c1)c(N=NC1=NC(=O)CS1)c(O)n2C`, the figure is 1 (active); as for `CC/C(=N\NC(=S)Nc1ccc(OC)cc1)c1ccc(OC(F)F)cc1`, 0 (inactive).
As to `CSc1cccc(NC(=O)COc2ccccc2)c1`, the manual score is 1 (active).
Consider `CCOc1ccc(N2C(=O)c3ccccc3C2O)cc1` (stereo not given), for which the manual score was 0 (inactive).
Consider `CCCCn1c(NC(=S)Nc2ccccc2)nc2ccccc21`, for which the manual score is 0 (inactive).
`C1CCC2(CC1)OCC1(CO2)COC2(CCCCC2)OC1`: the manual score is 0 (inactive).
To `CC(C)C1Cc2c(sc3[nH]c(=S)n(Cc4ccccc4)c(=O)c23)CO1` (stereo not given) belongs 1 (active).
As for `CCOc1ccc(-c2nc(-c3ccc(OC)c(OC)c3)no2)cc1OCC`, the manual score is 0 (inactive).
Take `COc1cccc(NC(=O)C(Sc2nc3ccccc3c(=O)n2CC(C)C)c2ccccc2)c1` (stereo not given): the manual score is 0 (inactive).
In the case of `CCCCc1ccc(NC(=S)Nc2cccnc2)cc1`, the manual score is 1 (active).
To `C=CCn1c(=O)c2c(C)c(C)sc2n2c(Nc3ccc(OC)cc3)nnc12` belongs -0.5 (inactive); to `Cc1ccc(C2CC2c2n[nH]c(=S)n2-c2ccc(C)cc2)cc1` (stereo not given), 0 (inactive); to `CCSc1nnc(NC(=O)C(Cc2ccccc2)n2cccc2)s1` (stereo not given), 0 (inactive).
To `O=c1oc(-c2ccc(Br)o2)nc2ccccc12` belongs 0 (inactive); to `CSc1ccccc1NC(=O)Nc1ccccc1`, 1 (active).
Consider `Cc1ccccc1Cn1c(=N)n(CC(=O)c2ccco2)c2ccccc21`, for which the manual score was -1 (active).
For the compound `COc1ccc(N(CC(=O)NC2CCCC2)C(=O)Cn2nnc(-c3ccc(C)cc3)n2)cc1`, the manual score is 0 (inactive).
As for `Cc1nn2c(NCCCN(C)C)c3c(nc2c1-c1ccccc1)CCC3`, the figure is -1 (active).
Consider `O=C(CSc1nnc2ccccn12)Nc1nsc(-c2ccccc2)n1`, for which the manual score is 0 (inactive).
Consider `CCCCn1c(SCC(=O)/C(C#N)=C(\C)N)nc2ccccc2c1=O`, for which the manual score was 0.5 (inactive).
In the case of `Cc1ccc(C(=O)NNC(=S)NC(=O)COc2ccccc2)cc1`, the manual score was 1 (active).
In the case of `Cc1ccc2cccc(NC(=S)NC(=O)c3ccnn3C)c2n1`, the manual score is 0 (inactive).
To `O=C(NC(=S)N1CCCc2ccccc21)c1ccccc1` belongs 1 (active); to `Cc1ccc(-c2n[nH]c(=S)n2/N=C/c2ccc(C)s2)cc1`, 0 (inactive).
As to `CCCCCCCC1CC(CSc2ncn[nH]2)OC1=O` (stereo not given), the manual score is 0 (inactive).
With `Cc1ccccc1C(=O)N/N=C/c1ccc([N+](=O)[O-])s1`, the manual score was 0 (inactive).
As for `CC(/C=N/n1c(-c2ccccc2)n[nH]c1=S)=C\c1ccco1`, the manual score is 0 (inactive).
With `S=C(N/N=C/c1ccc(Cl)cc1)N1CCOCC1`, the manual score was 1 (active).
Take `O=C(NC(=S)NC1CCCCCC1)c1cncc(Br)c1`: the manual score is 0 (inactive).
For `Cc1cc(C(=O)OCC(=O)Nc2ccc(F)cc2)c(C)o1`, the manual score is 0 (inactive).
As to `Cc1cc([N+](=O)[O-])ccc1-c1ccc(C2Nc3ccccc3C(=O)N2O)o1` (stereo not given), the manual score is 0 (inactive).
As for `COC(=O)c1sc(NC(=S)NC(=O)c2cccc(C)c2)nc1C`, the figure is 0 (inactive); as for `O=C(N/N=C(\c1ccccc1)c1cccnc1)C(O)(c1ccccc1)c1ccccc1`, -1 (active); as for `COC(=O)c1ccc(NC(=O)C23CC4CC(C2)CC(n2cncn2)(C4)C3)cc1`, 0 (inactive).
Regarding `CC1CCc2nn(CC(=O)N3CCN(C(=O)c4ccco4)CC3)cc2C1` (stereo not given), the manual score was 0 (inactive).
On to `CC(C)N(C(=O)CN(C#N)c1nc(N(C)C)nc(N(C)C)n1)c1ccccc1`, for which the manual score was 0 (inactive).
Take `O=C(NCc1ccccc1)C(=O)Nc1nc(C23CC4CC(CC(C4)C2)C3)cs1`: the manual score was 0 (inactive).
As to `CCS(=O)(=O)Nc1ccc(-c2nnc(SCC(=O)c3ccc(NC(C)=O)c(OC)c3)o2)cc1`, the manual score was 0 (inactive).
For `CCOC(=O)C(CCCCOc1cccc(CC)c1)C(=O)OCC`, the manual score is 0 (inactive).
As to `COc1ccc(NC(=S)NC(NC(=O)/C=C/c2ccccc2)C(Cl)(Cl)Cl)cc1` (stereo not given), the manual score was 1 (active).
As for `Cc1ccc(-c2nc3ccccc3o2)cc1NC(=S)NC(=O)c1cc2ccccc2o1`, the figure is 0 (inactive); as for `COc1cccc(OCCc2c(C)n[nH]c2C)c1`, 0 (inactive).

For the origin of these results see PubChem BioAssay AID623911 (Vanderbilt High Throughput Screening Facility, 2012).
